# Screening data from PubChem BioAssay.
# GALK inh: qHTS Assay for Inhibitors of Human Galactokinase (GALK). P51570. hit rate 0.007% among 270,000. Potency, µM (highest dose often 57.5 µM), for the others: top-dose activity change, negative = inhibition, hits mostly inhibitors. Purified GALK, Kinase-Glo residual ATP luminescence. AID 1868, 2009
# Target sequence (P51570 whole entry, looked up): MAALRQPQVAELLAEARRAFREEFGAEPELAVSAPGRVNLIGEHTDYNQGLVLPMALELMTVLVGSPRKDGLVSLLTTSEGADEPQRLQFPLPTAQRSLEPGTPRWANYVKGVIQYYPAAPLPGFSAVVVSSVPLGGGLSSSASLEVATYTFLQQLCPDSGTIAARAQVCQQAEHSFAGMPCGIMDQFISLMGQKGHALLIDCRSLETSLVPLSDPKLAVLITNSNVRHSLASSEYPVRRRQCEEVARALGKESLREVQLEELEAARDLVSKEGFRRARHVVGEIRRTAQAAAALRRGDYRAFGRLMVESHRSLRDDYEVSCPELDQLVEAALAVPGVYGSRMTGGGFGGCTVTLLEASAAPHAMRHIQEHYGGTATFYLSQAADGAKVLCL
#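 GALK at 5 nM final was combined with compound, 35 uM ATP and 100 uM galactose in HEPES pH8.0 with MgCl2 and DTT. The reaction ran one hour at room temperature before luminescent ATP detection.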
# TrxR1 substrate: qHTS Assay for Substrates of Mammalian Selenoprotein Thioredoxin Reductase 1 (TrxR1): qHTS | Thioredoxin reductase 1, cytoplasmic (Rattus norvegicus), O89049 | purified TrxR1 substrate turnover, NADPH consumption readout | Potency, µM (series often up to 114 µM), for the others: at the highest dose activity change, negative = substrate turnover | hit rate 0.01% among 390,000; further: nearly all actives have a fitted effect of over 50% in size
#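 Rat TrxR1, dispensed at 90 nM, was prereduced with 400 uM NADPH (final) for 5 min at ~22 deg C, then incubated with compound 15 min before 400 uM selenite. A first-read NADPH fluorescence drop versus no-compound background flagged substrates.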
# NPSR antagonist: qHTS Assay for Antagonists of the Neuropeptide S Receptor: cAMP Signal Transduction. Q6W5P4. Potency, µM (series often up to 38.3 µM), for inactives: at the highest dose activity change, negative = inhibition, actives largely listed as inhibitors. CHO-NPSR cells, cAMP TR-FRET, antagonist mode. hit rate 1% among 220,000. AID 1461, 2008; further: nearly all actives have a fitted effect of over 50% in size
# rTrxR1 inhibitor: qHTS Assay for Inhibitors of Mammalian Selenoprotein Thioredoxin Reductase 1 (TrxR1): qHTS; Thioredoxin reductase 1, cytoplasmic (Rattus norvegicus), O89049; recombinant rTrxR1, NADPH fluorescence consumption, selenite substrate; Potency, µM (titrated, usually from 114 µM), without a hit: at the top dose activity change, negative = inhibition, usual class: inhibitors; hit rate 1% among 390,000; AID 588453, 2011; further: nearly all actives have a fitted effect of over 65% in size
#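 Rat TrxR1 (90 nM in the dispensed reagent) was pre-reduced with 400 uM NADPH for 5 min at room temperature, then incubated with compound for 15 min. After 400 uM selenite was added, NADPH fluorescence (Ex 340/Em 450 nm) was followed for 8 min.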
# Starred values were filed as active, the others as inactive; ? = inconclusive; . = no result shown; ! = a repeat was not active; [ ] = another dose, or the depositor's remark. In the library only some 1.2% were active in any assay of this set; here they are far more common. The call rests on the fitted dose curve; in most records, active means well fitted curve in the direction sought with a large enough effect; inconclusive means small, poorly fitted or top-dose-only effect, or another doubt; inactive means no such curve, though single readings can be large; an effect the other way counts as inactive or inconclusive. On the % scale 0 is the no-effect control and ±100 the full control effect; potency means the concentration at half of the fitted maximal effect.
SMILES,GALK inh,TrxR1 substrate,NPSR antagonist,rTrxR1 inhibitor
CN(C)c1ccc(C=C2C(=O)NC(=S)NC2=O)cc1[N+](=O)[O-],-2%,5%[57.1 µM],-39%,4µM*
C/C=C(\C)C(=O)OC1C(C)=C2C(C1OC(=O)CCCCC)C(C)(OC(C)=O)CC(OC(=O)CCC)C1(O)C2OC(=O)C1(C)O (stereo not drawn),-5%,.,4µM*,.
O=C(CN1CCOCC1)c1cccc([N+](=O)[O-])c1,.,5%,.,?
O=C1NC(=S)NC(=O)C1=Cc1ccc(OCc2ccccc2)cc1,.,3%,.,7.9µM*
CNC(CC(C)C)C(=O)NC1C(=O)NC(CC(N)=O)C(=O)NC2C(=O)NC3C(=O)NC(C(=O)NC(C(=O)O)c4cc(O)cc(O)c4-c4cc3ccc4O)C(O)c3ccc(c(Cl)c3)Oc3cc2cc(c3OC2OC(CO)C(O)C(O)C2OC2CC(C)(N)C(O)C(C)O2)Oc2ccc(cc2Cl)C1O (stereo not drawn),.,3%,.,-9%
C=C1CCN(C(Cc2ccccc2)C(=O)Nc2ccc(OC)cc2)S(=O)(=O)c2ccccc21 (stereo not drawn),.,1%,.,61%
CCOc1ccc(/C=C2/C(=O)NC(=O)N(CCc3ccc(F)cc3)C2=O)cc1,-4%,1%,5%,28µM*
CCOc1ccc(-c2c(C)n(-c3ccc(OCC)cc3)c3[n+]2CCCCC3)cc1,-4%,2%,-29%,-4%
O=C(OCCCCN1C(=O)c2ccccc2C1=O)c1ccc(Br)o1,1%,-3%,?,1%
COc1ccc(C(=O)Nc2nnc(S(=O)(=O)N(CC(C)C)c3ccc(C)cc3)s2)cc1OC,.,85%,.,79%
COc1ccc(OCCOc2cccc(C=C3C(=O)NC(=O)NC3=O)c2)cc1,-5%,.,.,.
CCOc1ccc(N2C(=O)NC(=O)/C(=C\c3ccccc3[N+](=O)[O-])C2=O)cc1,1%,1%,0%,8.9µM*
OCCCc1ccc(O)c(O)c1,3%,5%,-27%,79µM*
Cc1cc(C=C2C(=O)N(C)C(=S)N(C)C2=O)c(C)n1-c1cccnc1,0%,-5%,-46%,20µM*
COC[C@H]1OC(=O)c2coc3c2[C@@]1(C)C1=C(C3=O)C2CCC(=O)[C@@]2(C)C[C@H]1OC(C)=O (stereo partly drawn),.,15%[57.1 µM],?,15µM*!
O=c1c(C=NCc2cccs2)c(O)n(C2CCCCC2)c(=O)n1C1CCCCC1,2%,4%,?,18%
COc1ccc(N2C(=O)NC(=O)/C(=C\c3ccccc3[N+](=O)[O-])C2=O)cc1,5%,-6%,-2%,10µM*
CNC(=O)Oc1cccc(-c2cn3cc(OC(=O)NC)ccc3n2)c1,4%,55%,-8%,?
Cc1noc(C)c1C(=O)N1CCC2(CC1)Oc1ccc(F)cc1C(=O)C21CC(c2ccc(Cl)cc2)=NO1 (stereo not drawn),-2%,4%,-9%,?
O=C1NC(=O)N(c2ccccc2)C(=O)/C1=C\c1ccc([N+](=O)[O-])s1,.,-19%,-5%,56µM*
CCOc1ccc(NC(=O)c2cc3c(C)nn(-c4ccccc4)c3s2)cc1,.,36%,.,43%
CCN1C(=O)C(=Cc2cc(C)n(C3CC3)c2C)C(=O)N(CC)C1=S,1%,-6%,-54%,?
Cc1ccc(-c2nc3c(=O)n(C)c(=O)nc-3n(C)n2)cc1,.,13µM*,.,11µM*
Nc1ccc2ccc3cccc[n+]3c2c1,-6%,-17%,.,71µM*
COc1ccc(NC2CC(=O)N(C(C)C)C2=O)cc1 (stereo not drawn),0%,2%[57.1 µM],-6%[46.1 µM],3.5µM*
SMILES,GALK inh,TrxR1 substrate,NPSR antagonist,rTrxR1 inhibitor
COc1ccc(CN2C(=O)NC(=O)/C(=C/c3ccoc3)C2=O)cc1,-1%,-4%,9%,-21%
C[n+]1c(-c2ccccc2)c2cc(N)ccc2c2ccc(N)cc21,.,-1%,.,40%
NC(Cn1ccc(=O)[nH]c1=O)C(=O)O (stereo not drawn),.,.,2%[46.1 µM],4%
COc1ccc(NP2(=O)OCC(C)(N)CO2)cc1 (stereo not drawn),.,6%[11.4 µM],.,8%[11.4 µM]
CCCN1CCC[C@@H]2Cc3n[nH]cc3C[C@H]21,.,.,4%[46.1 µM],7%
O=c1c(C=Nc2cccnc2Cl)c(O)n(CCCCl)c(=O)n1C1CCCCC1,-2%,0%,10µM*,-9%
CCN1C(=O)C(=Cc2ccc(C)s2)C(=O)N(CC)C1=S,.,-4%,-53%,14µM*
C[C@]12CC[C@H]3C(=CCc4cc(O)ccc43)[C@@H]1CCC2=O,4%,1%,-5%,?
COc1cc(/C=C2\C(=O)NC(=O)N(CCc3ccc(F)cc3)C2=O)ccc1O,-1%,-9%,-10%,14µM*
Oc1ccc2c3c1O[C@H]1c4oc5ccccc5c4C[C@@]4(O)C(C2)N(CC2CC2)CCC314 (stereo partly drawn),.,0%[57.1 µM],-17%[46.1 µM],?
CCOc1ccc(-n2nc3c(=S)[nH]nc(C)c3c2C)cc1,1%,7%,6.3µM*,15%
CNCCc1ccc(OC)c(OC)c1,3%,6%[57.1 µM],11%,20µM*
CCCCOc1ccc(C(=O)NCCc2csc(-c3ccc(OC)cc3)n2)cc1,.,3%[57.1 µM],.,28%[57.1 µM]
COc1ccc(C=C2C(=O)NC(=S)NC2=O)cc1,.,-4%,.,2.8µM*
Cc1cc(/C=C2/C(=O)NC(=O)N(C)C2=O)c(C)n1-c1ccccc1,-2%,6%,2%,1%
CN1CCC(O)(c2ccc(Cl)cc2)C(C(=O)c2ccc(Cl)cc2)C1 (stereo not drawn),8%,4%,-6%,0.11µM*
NC(=O)C1=CN(C2OC(COP(=O)(O)OP(=O)(O)OC[C@H]3O[C@@H](n4cnc5c(N)ncnc54)[C@H](OP(=O)(O)O)[C@H]3O)C(O)C2O)C=CC1 (stereo partly drawn),.,.,9%[46.1 µM],3%[57.1 µM]
CCCN(CCC)CCc1ccc(O)c(O)c1,.,15%[57.1 µM],2%[46.1 µM],4%[57.1 µM]
Cn1ncnc2c(=O)n(C)c(=O)nc1-2,1.3µM*,40µM*,1µM*,?
Cc1cc2c(C(C)C)c(O)c(O)c(C=O)c2c(O)c1-c1c(C)cc2c(C(C)C)c(O)c(O)c(C=O)c2c1O,?,?,?,40µM*
CCc1ccc(Nc2nc3c(S(=O)(=O)c4ccc(C)cc4)nnn3c3ccsc23)cc1,.,42%,.,14%
COc1cc(C=C2C(=O)NC(=O)NC2=O)ccc1O,-1%,1%[57.1 µM],-11%,?
O=C1NC(=O)N(c2cccc(Br)c2)C(=O)/C1=C/c1ccsc1,6%,4%,-18%,45µM*
CNC(=O)Oc1ccc(-c2cn3cc(Cl)ccc3n2)cc1,0%,39%,-8%,22µM*
C[C@]12CC(=CO)C(=O)C[C@@H]1CC[C@@H]1[C@@H]2CC[C@@]2(C)[C@H]1CC[C@]2(C)O,-2%,.,6.3µM*,.
